JMJD2A Tudor – qHTS Assay for Inhibitors of JMJD2A-Tudor Domain; AlphaScreen JMJD2A-Tudor / H3K4me3 peptide binding; Potency, µM (doses to about 114 µM), usual class: inhibitors; 390,000 compounds, 4.4% hits; note: nearly all actives have a fitted effect of over 50% in size
BAZ2B inh – qHTS Assay for Inhibitors of BAZ2B | Potency, µM (top dose mostly 114 µM), actives largely listed as inhibitors | 360,000 compounds, 4.4% hits | AlphaScreen BAZ2B-H3K14Ac peptide displacement | AID 504333, 2011; note: nearly all actives have a fitted effect of over 60% in size
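Multi-concentration screen (max 110 uM) measuring displacement of acetylated histone H3 peptide from BAZ2B by AlphaScreen, using 50 nM protein, 50 nM peptide and 10 ug/mL streptavidin donor plus Ni-chelate acceptor beads.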
HP1b binding inh – HTS for Inhibitors of HP1-beta Chromodomain Interactions with Methylated Histone Tails | Chromobox protein homolog 1 (Homo sapiens), P83916 | Potency, µM (doses to about 114 µM), hits mostly inhibitors | 390,000 compounds, 0.56% hits | AlphaScreen HP1-beta / biotin-H3K9me3 peptide binding | AID 540317, 2011; note: nearly all actives have a fitted effect of over 70% in size
Target sequence (P83916 whole entry, looked up): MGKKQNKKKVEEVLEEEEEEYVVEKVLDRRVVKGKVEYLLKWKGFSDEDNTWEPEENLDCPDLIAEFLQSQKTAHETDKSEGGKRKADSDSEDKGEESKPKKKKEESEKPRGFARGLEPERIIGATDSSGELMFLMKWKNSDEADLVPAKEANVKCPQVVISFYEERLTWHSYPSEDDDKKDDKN
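HP1-beta protein (50 nM final) preincubated 30 min at room temperature with biotinylated H3(1-18)K9me3 peptide (50 nM) in PBS pH 7.4, 0.01% Tween-20, then compound added for 30 min. AlphaScreen streptavidin donor/nickel chelate acceptor beads (10 ug/mL final), 30 min dark, luminescence read.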
G9a block – qHTS Assay for Inhibitors of Histone Lysine Methyltransferase G9a | Histone-lysine N-methyltransferase EHMT2 (Homo sapiens), Q96KQ7 | G9a H3K9 monomethylation, AlphaScreen, 2 h | Potency, µM (doses to about 102 µM), actives largely listed as inhibitors | 350,000 compounds, 8.8% hits | AID 504332, 2011; note: nearly all actives have a fitted effect of over 75% in size
Target sequence (Q96KQ7 913-1193 limits assumed): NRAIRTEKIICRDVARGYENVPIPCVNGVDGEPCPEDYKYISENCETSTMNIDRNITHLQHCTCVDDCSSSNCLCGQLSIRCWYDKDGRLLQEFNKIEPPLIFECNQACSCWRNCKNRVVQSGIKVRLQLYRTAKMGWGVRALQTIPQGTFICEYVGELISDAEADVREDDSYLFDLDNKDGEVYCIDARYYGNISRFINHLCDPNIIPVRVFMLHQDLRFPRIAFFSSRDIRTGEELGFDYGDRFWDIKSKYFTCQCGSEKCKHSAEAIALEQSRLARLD
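AlphaScreen read-out: biotin-H3K9 peptide (500 nM) methylation by 20 nM enzyme with 20 uM SAM, 2 h at room temperature after 15 min compound preincubation; anti-monomethyl H3K9 antibody plus donor/acceptor beads, 10 min dark.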
TDP1 inh – qHTS Assay for Inhibitors of Tyrosyl-DNA Phosphodiesterase (TDP1); Tyrosyl-DNA phosphodiesterase 1 (Homo sapiens), Q9NUW8; recombinant TDP1, AlphaScreen DNA substrate cleavage; Potency, µM (series often up to 130 µM), most hits filed as inhibitors; 350,000 compounds, 0.28% hits; AID 485290, 2010; note: nearly all actives have a fitted effect of over 40% in size
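Enzyme-compound mixtures sat 15 min at room temperature, followed by a 5 min reaction with 15 nM final substrate and 10 min with AlphaScreen beads. Recombinant human Tdp1 was used at 1 nM final.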
Sfp inh – qHTS Assay for Inhibitors of Bacillus subtilis Sfp phosphopantetheinyl transferase (PPTase); Potency, µM, usual class: inhibitors; Biochemical Sfp PPTase activity, qHTS; 4'-phosphopantetheinyl transferase ffp (Bacillus subtilis), Q9F4F7; 310,000 compounds, 3.5% hits;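 note: the enzyme is Sfp with the accession as filed and its product quenches rhodamine fluorescence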
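After 15 min at room temperature with compound, 15 nM Sfp received 5 uM rhodamine-CoA plus 12.5 uM BHQ-2-ybbR (50 mM Hepes pH 7.6, 10 mM MgCl2). Rate came from the fluorescence difference over 30 min, ex 525/em 598 nm.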
Each line names hits and unclear results; the compound was inactive in the other large screens. Rows were chosen to be rich in hits. Some 12% of all compounds tested hit in one or more screens of this group. Calls come from the whole dose curve; as a rule, active = well fitted curve in the direction sought with a large enough effect; inconclusive = small, poorly fitted or top-dose-only effect, or another doubt; inactive = no such curve, though single readings can be large; an effect the other way counts as inactive or inconclusive.

C/C(=N\NC(=O)c1nnn(-c2nonc2N)c1CN(C)c1ccccc1)c1ccccc1O	JMJD2A Tudor 14.1µM, BAZ2B inh 2.24µM
CN(CCCNC(=O)c1cn(C)c2ccc(S(=O)(=O)N(C)C)cc2c1=O)c1ccccc1	JMJD2A Tudor inconclusive, BAZ2B inh inconclusive, G9a block 50µM
O=C(O)c1cccc(O)c1O	JMJD2A Tudor inconclusive (no result: BAZ2B inh, G9a block, TDP1 inh, Sfp inh)
O=C(Nc1nc(-c2cccs2)cs1)C1=COCCO1	JMJD2A Tudor 14.1µM, HP1b binding inh inconclusive
c1coc(-c2nc3nc4ccccc4nc3n2-c2ccc3c(c2)OCCO3)c1	none
CCCN(C(=O)COC(=O)CSc1ccc([N+](=O)[O-])cc1)C1CCS(=O)(=O)C1 (centres undefined)	JMJD2A Tudor 56µM, HP1b binding inh inconclusive (no result: Sfp inh)
O=C(CCCN1C(=O)/C(=C/c2ccco2)SC1=S)Nc1ccccc1C(=O)O	JMJD2A Tudor 89µM, BAZ2B inh 40µM, Sfp inh 50µM (no result: G9a block, TDP1 inh)
Cc1ccc(NC(=O)C2CCCN(S(=O)(=O)c3ccc4c(c3)CCCC(=O)N4)C2)cc1Cl (centres undefined)	none (no result: Sfp inh)
CCOC(=O)c1[nH]cnc1C(=O)Nc1ccc(Cl)cc1	none
O=c1c2ccccc2ncn1Cc1ccccc1	none
O=C(CC1N=C2c3ccccc3N=C(SCc3ccc(Cl)cc3)N2C1=O)NCCc1ccccc1 (centres undefined)	JMJD2A Tudor 79µM (no result: Sfp inh)
Cc1nn(-c2ccc(N3CCOCC3)nn2)c(C)c1CCC(=O)NCc1ccc(OC(C)C)cc1	none (no result: Sfp inh)
CCn1c(=O)c2sccc2n(Cc2cc(C(=O)OC)ccc2OC)c1=O	none (no result: TDP1 inh)
COc1ccc(N2CCN(C(=O)COc3ccc(Cl)cc3Cl)CC2)cc1	JMJD2A Tudor inconclusive, BAZ2B inh inconclusive, G9a block 6.31µM
Cc1ccc2c(c1)c1nnc(SCC(=O)Nc3cccc(Cl)c3C)nc1n2CC(=O)O	JMJD2A Tudor inconclusive, BAZ2B inh 50µM, G9a block inconclusive
CN(C)c1ccc(C=c2c3ccccc3n3c2c2c([n+]3C)CCCC2)cc1	JMJD2A Tudor 28.2µM, HP1b binding inh inconclusive (no result: BAZ2B inh, G9a block, TDP1 inh, Sfp inh)
CC1(c2ccc(Cl)cc2)NC(=O)N(CC(=O)Nc2ccc(N3CCCCC3)cc2)C1=O (centres undefined)	JMJD2A Tudor inconclusive, BAZ2B inh inconclusive, G9a block 50µM (no result: Sfp inh)
Cc1c(NC(=O)CN2C(=O)NC(C)(c3ccc(OC(F)F)cc3)C2=O)c(=O)n(-c2ccccc2)n1C (centres undefined)	G9a block 50µM (no result: Sfp inh)
O=C(CNC(=O)c1ccc(Br)o1)NCC1CCCCC1	none (no result: Sfp inh)
CC(=O)c1c(N2CCN(C)CC2)[nH]c(-c2ccccc2)nc1=S	JMJD2A Tudor 79.4µM, BAZ2B inh inconclusive
O=[N+]([O-])c1ccccc1CSc1ccccn1	G9a block 50µM
CC1=NN(C(N)=S)C(=O)C1N=Nc1ccc(Cl)cc1Cl (centres undefined)	JMJD2A Tudor 50µM, BAZ2B inh inconclusive (no result: G9a block)
COCC1COS(=O)(=O)NC1(C)C (centres undefined)	none (no result: TDP1 inh)
CC(C)Cn1c(-c2cccc(Br)c2)nc2ccccc21	none (no result: Sfp inh)
C=CCNC(=O)c1ccc(-c2nc(-c3ccc(Cl)cc3Cl)cs2)cc1	none
Cc1ccc(-c2nc(N=Nc3ccc(O)cc3)n[nH]2)cc1	JMJD2A Tudor inconclusive, BAZ2B inh inconclusive, G9a block 50µM
COC(=O)/C(C#N)=C/c1c(N2CCN(c3ccccc3)CC2)nc2c(C)cccn2c1=O	JMJD2A Tudor inconclusive, G9a block inconclusive (no result: TDP1 inh)
COc1ccccc1CNC(=O)C(NS(=O)(=O)c1cccs1)C(C)C (centres undefined)	none (no result: Sfp inh)

Screens (PubChem)
